The list is not random: actives were taken first. Their share in the collection is about 1.3%.
SRC3 inh: inhibits human SRC3 coactivator; AID 588352; inhibition, % at 3.6 µM; Q9Y6Q9; HEK293 GAL4-SRC3 luciferase reporter, luminescence; 0.17% of 360,000 active;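 active = inhibition above a per-campaign cutoff, the mean of all compounds plus 3 SD, cut at about 60% in these data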;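 also: 0% = DMSO-treated cells and 100% = gossypol-treated cells at 36 µM; higher means less SRC3-driven luciferase light from the GAL4 reporter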
NR5A2 inv ag: suppresses constitutive activity of human LRH-1 | O00482 | inhibition, % at 3.6 µM | HEK293T StAR-luciferase reporter, LRH-1 transfected, 24 h | AID 602396 | 0.13% of 360,000 active;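 active = inhibition above the mean inhibition of all tested compounds plus 3 SD, cut at about 73% in these data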;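 also: 0% = DMSO wells and 100% = reporter-only cells lacking LRH-1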
SRC2 inh: inhibits human steroid receptor coactivator 2. 0.17% of 370,000 active. HEK293 GAL4-SRC2 luciferase reporter, luminescence. inhibition, % at 9 µM. AID 651957;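 active = inhibition above the mean inhibition of all tested compounds plus 3 SD, set per campaign, cut at about 52% in these data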;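 also: 0% = DMSO treated cells and 100% = cells given Gossypol at 36 µM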
Gli-Sufu antag: Gli-Sufu pathway antagonism; Sufu-KO-LIGHT fibroblasts, Gli luciferase reporter luminescence; inhibition, % at 5 µM; 0.74% of 340,000 active;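 active = inhibition above about 55%, limit read from the data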;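 also: 0% = DMSO-treated cells and 100% = wells with medium but no cells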
COUP-TFII inh: blocks human COUP-TFII nuclear receptor | HEK293T NGFI-A luciferase reporter, luminescence | inhibition, % at 8.6 µM | 0.7% of 370,000 active;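 active = inhibition above a per-plate cutoff, mean inhibition of test wells between control levels plus 3 SD, cut at about 38% in these data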;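 also: cells cotransfected with COUP-TFII expression vector driving the NGFI-A reporter; 0% = median of COUP-TF2 test wells and 100% = reporter-only cells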
SRC1 inh: inhibitors of human steroid receptor coactivator 1 (SRC1). 0.12% of 360,000 active. HEK293 GAL4-SRC1 luciferase reporter, luminescence. inhibition, % at 3.6 µM;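 active = inhibition above the campaign mean plus 3 SD, with each screening campaign given its own cutoff, cut at about 60% in these data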;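 also: 0% = DMSO treated cells and 100% = gossypol at 36 µM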
Target sequence (Q15788 whole entry, looked up, the tested form may be a part): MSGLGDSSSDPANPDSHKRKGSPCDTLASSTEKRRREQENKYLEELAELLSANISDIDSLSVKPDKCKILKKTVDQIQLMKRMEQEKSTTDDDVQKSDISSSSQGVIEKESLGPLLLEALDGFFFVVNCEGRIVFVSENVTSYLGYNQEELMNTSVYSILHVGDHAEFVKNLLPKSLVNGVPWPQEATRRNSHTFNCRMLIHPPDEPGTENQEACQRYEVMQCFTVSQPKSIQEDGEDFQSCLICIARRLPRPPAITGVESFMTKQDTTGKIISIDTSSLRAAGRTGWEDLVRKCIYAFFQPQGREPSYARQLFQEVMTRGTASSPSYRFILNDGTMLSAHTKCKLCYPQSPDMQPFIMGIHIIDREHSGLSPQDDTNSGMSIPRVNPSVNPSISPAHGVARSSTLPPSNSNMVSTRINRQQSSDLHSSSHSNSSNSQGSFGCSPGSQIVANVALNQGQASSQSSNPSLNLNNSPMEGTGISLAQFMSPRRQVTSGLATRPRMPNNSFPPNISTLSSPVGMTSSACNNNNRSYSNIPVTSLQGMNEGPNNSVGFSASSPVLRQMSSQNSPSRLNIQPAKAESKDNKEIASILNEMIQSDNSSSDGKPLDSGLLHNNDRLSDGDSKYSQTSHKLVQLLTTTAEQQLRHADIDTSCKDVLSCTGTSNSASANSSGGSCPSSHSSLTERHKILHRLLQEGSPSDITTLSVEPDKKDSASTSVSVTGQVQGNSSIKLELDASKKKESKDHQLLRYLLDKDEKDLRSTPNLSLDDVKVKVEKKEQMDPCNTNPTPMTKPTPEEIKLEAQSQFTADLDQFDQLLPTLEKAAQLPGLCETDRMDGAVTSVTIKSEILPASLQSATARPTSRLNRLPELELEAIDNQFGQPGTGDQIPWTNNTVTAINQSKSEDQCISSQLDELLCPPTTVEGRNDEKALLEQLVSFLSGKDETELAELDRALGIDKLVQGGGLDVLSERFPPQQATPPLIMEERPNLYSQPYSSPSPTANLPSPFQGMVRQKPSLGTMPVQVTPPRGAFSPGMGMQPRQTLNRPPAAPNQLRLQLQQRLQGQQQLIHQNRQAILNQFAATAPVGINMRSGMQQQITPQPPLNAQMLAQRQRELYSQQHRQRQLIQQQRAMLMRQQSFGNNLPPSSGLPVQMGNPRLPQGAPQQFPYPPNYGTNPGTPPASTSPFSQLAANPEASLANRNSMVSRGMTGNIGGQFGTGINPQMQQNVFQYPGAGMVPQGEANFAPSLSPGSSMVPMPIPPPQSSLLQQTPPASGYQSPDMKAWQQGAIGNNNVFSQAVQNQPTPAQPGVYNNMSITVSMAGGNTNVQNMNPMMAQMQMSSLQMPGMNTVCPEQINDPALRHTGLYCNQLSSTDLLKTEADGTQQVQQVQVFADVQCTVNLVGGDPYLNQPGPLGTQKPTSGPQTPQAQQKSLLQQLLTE
Gli antag conf: confirmation of Gli-SUFU pathway antagonists; 40% of 2,500 active; Sufu-KO-LIGHT cells, Gli luciferase reporter, luminescence; shares compounds with Gli-Sufu antag; inhibition, % at 5 µM; AID 602428;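 active = mean inhibition at 5 µM reaching about 45%, limit read from the data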;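 also: plate controls were DMSO-treated cells for no effect and wells lacking cells for full effect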
SufuKO cytotox: counter-screen for Gli-SUFU antagonists: cytotoxicity. shares compounds with Gli-Sufu antag. Sufu-KO-LIGHT cells cytotoxicity, ATP luminescence. 32% of 2,500 active. cytotoxicity, % at 5 µM;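 active = mean cytotoxicity at 5 µM above about 25%, limit read from the data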;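 also: cells exposed to compound overnight for roughly 16 to 18 hours; plate controls were DMSO wells with cells for no effect and medium without cells for full effect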
Wnt3a counter: inhibits Wnt3a reporter, counter-screen for Gli-SUFU antagonists; 20% of 2,500 active; shares compounds with Gli-Sufu antag; inhibition, % at 6.25 µM; AID 651995; Wnt-LIGHT cells, Wnt3a-driven luciferase reporter, luminescence;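 active = mean inhibition above about 25%, limit read from the data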
* marks the source's active call; other numbers are inactive results; nt = not tested or not shown.

SMILES	SRC3 inh	NR5A2 inv ag	SRC2 inh	Gli-Sufu antag	COUP-TFII inh	SRC1 inh	Gli antag conf	SufuKO cytotox	Wnt3a counter
CC(C)C[C@@H]1COc2cc(Br)ccc2S(=O)(=O)N1Cc1cn(Cc2ccc(Cl)cc2)nn1	nt	nt	0	nt	-18	nt	nt	nt	nt
Oc1ccccc1/C=N/Nc1nccnc1Cl	-34	-111	-14	57*	-57	-16	nt	nt	nt
COc1ccc(NS(=O)(=O)c2ccc(N/N=C(\C)c3ccncc3)c([N+](=O)[O-])c2)cc1	24	15	17	66*	14	14	66*	25	35*
O=C(CSc1nnc(-c2ccccc2)n1-c1ccc(Cl)cc1)c1ccc(Cl)cc1	nt	nt	-7	nt	-5	nt	nt	nt	nt
CCN(Cc1ccccc1)C(=O)Cn1cnc2c1c(=O)n(C)c(=O)n2C	12	-22	5	59*	0	2	15	17	22
O=C(O)c1ccc(-c2ccc(O)c(F)c2)cc1	4	18	3	53	-4	13	18	-4	-7
CCCCC(=O)Nc1cc([N+](=O)[O-])ccc1Cl	-1	-7	5	92*	11	-12	14	11	33*
O=C(NCCO)[C@H](Cc1ccccc1)NC1(C(=O)NCCN2CCOCC2)CCCCC1	nt	nt	nt	nt	-7	nt	nt	nt	nt
CCCCCn1nnnc1C1(C)CCCC(=O)N1Cc1ccco1 (centres undefined)	nt	nt	12	nt	-5	nt	nt	nt	nt
COC(=O)c1ccccc1NC(=O)Cn1c(-c2nonc2N)nc2ccccc21	-2	34	nt	58*	nt	-1	63*	63*	-4
COc1ccc(-n2c(C)cc(C(=O)CCl)c2C)cc1	3	28	29	6	14	-3	nt	nt	nt
COc1ccc(CCNC(=O)CCNC(=O)c2ccco2)cc1	8	3	-35	72*	3	-5	14	28*	-3
Cc1nn(-c2ccccc2)c(C)c1/C=N/NC(=O)c1cc(-c2cccs2)[nH]n1	1	5	13	50	-66	-12	61*	60*	-62
CCn1c(=O)c2cc(C(=O)NCC(OC)OC)sc2c2ccccc21	-36	16	-5	50	-10	15	29	2	3
C#CCN1CC(N(C)CCOC(=O)c2ccc(OC)c(OC)c2)CS1(=O)=O (centres undefined)	nt	nt	-32	nt	-4	nt	nt	nt	nt
O=C(Nc1nc2ncccn2c1-c1ccccc1)c1ccccc1	nt	nt	4	nt	-4	nt	nt	nt	nt
Nn1c(CSc2nc3ccccc3o2)nnc1CSc1nc2ccccc2o1	0	8	-5	94*	7	-3	23	-3	11
C[C@H]1CCCN1c1cccc2c1S(=O)(=O)N1CC[C@H](C1)O2	nt	nt	10	nt	3	nt	nt	nt	nt
O=C(CCc1nc(-c2ccccc2F)no1)NCCc1cccc(F)c1	nt	nt	14	nt	-6	nt	nt	nt	nt
O=C(Nc1ccc(F)cc1)OCCCN1C(=O)CCC12CCCCC2	nt	nt	-35	nt	-4	nt	nt	nt	nt
COC(=O)c1ccc(NC(=O)CNC(=O)C2CCCCC2)cc1	-18	-13	-19	94*	5	0	5	-4	-11
N=c1c2c(-c3ccccc3)c(-c3ccccc3)n(Cc3ccccc3)c2ncn1CCO	69*	50	-52	9	15	52	nt	nt	nt
CCN(C(=O)COC(=O)/C=C/c1cnc2ccccc2n1)C1CCS(=O)(=O)C1 (centres undefined)	5	-4	11	56*	-13	6	18	-3	-14
Nc1ccc(Br)cc1-c1nc2ccccc2[nH]c1=O	-21	-17	-47	52	0	-7	69*	34*	7
CC(C)NC(=O)C1CCN(C(=O)c2cc3sccc3n2Cc2ccc(F)cc2)CC1	-13	-24	nt	61*	nt	5	40	11	8
SMILES	SRC3 inh	NR5A2 inv ag	SRC2 inh	Gli-Sufu antag	COUP-TFII inh	SRC1 inh	Gli antag conf	SufuKO cytotox	Wnt3a counter
CCC(C)(C)c1ccc(Oc2cccc(C(=O)O)c2)cc1	-73	-75	-26	-43	-20	-86	nt	nt	nt
Cc1ccsc1C1C(C#N)=C(N)Oc2n[nH]c(C)c21 (centres undefined)	10	0	21	65*	-4	-26	21	3	10
OC[C@H]1O[C@@H](n2cnc3c(Nc4ccccc4)ncnc32)[C@H](O)[C@@H]1O	-48	-66	-67	-10	-64	-135	nt	nt	nt
COc1ccc(/C=N/Nc2nccnc2Cl)c(OC)c1	-66	-130	-52	-47	-48	-133	nt	nt	nt
Cn1cc(CNC(=O)c2cc(COc3ccc4c(c3)CCCC4)on2)cn1	12	-40	-5	4	9	-9	nt	nt	nt
CC#CC[N+](C)(C)CCCCCCCCCC	38	30	5	68*	34	20	79*	43*	35*
CC(=NNC(=S)N1CC2CCC(CC2)C1)c1ccccn1	53	49	22	nt	-2	26	nt	nt	nt
CCOC(=O)CCC(NC(=O)c1cncc(O)c1)C(=O)OCC (centres undefined)	6	11	-9	2	-3	-12	nt	nt	nt
COc1cccc(/C=N/NC(=O)C(=O)Nc2ccccc2OC(F)(F)C(F)F)c1	19	7	2	-2	-7	14	nt	nt	nt
Cc1ccc(C(=O)N/N=C\C=C\c2ccc(Br)cc2)cn1	14	22	-19	51	-15	-2	27	5	-4
CN1C(=O)c2cc(NC(=O)Nc3ccccc3)ccc2OC[C@H]2O[C@@H](CC(=O)NCC(F)(F)F)CC[C@@H]21	nt	nt	6	nt	-5	nt	nt	nt	nt
CCS(=O)(=O)c1nc(S(=O)(=O)c2ccc(C)cc2)c(N2CCOCC2)s1	13	27	11	54	-2	-2	21	15	7
O=C(CC1CCCC1)N1CC[C@H]2[C@H](CCCN2Cc2cc(F)cc(F)c2)C1	nt	nt	-27	nt	-1	nt	nt	nt	nt
Cc1ccc(NC(=O)C2CCN(S(=O)(=O)c3ccc4c(c3)NC(=O)C(C)S4)CC2)cc1C (centres undefined)	21	-11	26	14	22	6	nt	nt	nt
CC1(C)Oc2ccc(C(=O)NC3CCCC3)cc2NC1=O	nt	nt	10	nt	13	nt	nt	nt	nt
C/C(=N\NC(=O)c1ccn(C)n1)c1ccc(NC(=O)C2CCC2)cc1	-43	-119	-47	72*	-3	-93	21	14	18

High-throughput results deposited in PubChem by several laboratories.
